Calls of active or inactive are those of the source. The calls were made as follows: active = hit-call score of the fitted dose curve at least 0.9, where 1 is the maximum; inactive = score below 0.9.

The nature of the assay: BSK_BE3C_SRB: Viability Assessment in the BioMAP Diversity Plus: BE3C Assay (AID 2283028).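 As to AC50: fitted both ways so AC50 may mark signal gain or loss versus DMSO.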 The settings on record: primary human bronchial epithelial cells. Here is the method: BSK_BE3C is a cell-based, multiplexed-readout assay that uses bronchial epithelial cell, a human lung primary cell, with measurements taken at 24 hours after chemical dosing in a 96-well plate.BSK_BE3C_SRB is an assay component measured in the BSK_BE3C assay. It measures 0.1% sulforhodamine related to cell death using Sulforhodamine staining technology.Data from the assay component BSK_BE3C_SRB was analyzed into 1 assay endpoint. This assay endpoint, BSK_BE3C_SRB, was analyzed with bidirectional fitting relative to DMSO as the negative control and baseline of activity. Using a type of viability reporter, gain or loss-of-signal activity can be used to understand changes in the signaling. Furthermore, this assay endpoint can be referred to as a primary readout, because this assay has produced multiple assay endpoints where this one serves a signaling function. To generalize the intended target to other relatable targets, this assay endpoint is annotated to the cell morphology intended target family, where the subfamily is cell conformation.
The levels of cell surface (or secreted, indicated by the prefix "s") biomarker endpoints were measured by ELISA. Overt cytotoxicity to cells in confluent adherent cultures (all systems other than the BT system) was assessed by measuring total protein levels using sulforhodamine B (SRB) staining in parallel cultures at the time of biomarker measurements, indicated as SRB endpoints. For proliferation assays for adherent cell types, individual cell types are cultured at sub-confluence and relative cell numbers quantified by SRB staining at time points optimized for each system (48 h: 3C and CASM3C systems; 72 h: BT and HDF3CGF systems; 96 h: SAg system). SRB was performed by staining cells with 0.1% SRB after fixation with 10% TCA and reading wells at 560 nm.Viability and proliferation of PBMC (T cells) was quantified by Alamar Blue reduction for the SAg and BT systems. For PBMC viability (referred to as PBMC Cytotoxicity within the assay endpoint names), cells were plated (75,000/well in a 96-well plate) and then chemical samples added for 1 h before addition of activators, SEB and TSST-1 (20 ng/mL final concentration each). Cells were incubated for 90 h. Then, Alamar Blue (20 uL/well) (Invitrogen, Cat DAL1100) was added for 6 h, and the plates were read with a fluorescence microplate reader at 546/580 nm (excitation/emission). For PBMC proliferation, cells were plated and activated as above but incubated for only 16 h prior to addition of Alamar Blue. Plates were read after 6 h.
Regarding `Oc1ccccc1`, the result was inactive.
The same measure, in the same setting: as for `CCN(Cc1cccc(S(=O)(=O)O)c1)c1ccc(C(=C2C=CC(=[N+](CC)Cc3cccc(S(=O)(=O)O)c3)C=C2)c2ccccc2S(=O)(=O)[O-])cc1`, the entry is “inactive”; as for `Cc1occc1C(=O)Nc1ccc(C(=O)N2CCC(F)(F)/C(=C\C(=O)N3CCC(N4CCCCC4)CC3)c3ccccc32)cc1`, “inactive”.
Same read-out and setting: as for `Cc1ccc2oc(CN(Cc3ccccc3)C(=O)Nc3c(F)cc(F)cc3F)c(-c3ccc(Cl)cc3)c2c1`, the entry is “inactive”; as for `CCCCCCCC[Si](OCC)(OCC)OCC`, “inactive”.
As usually defined, the AC50 is the concentration at which the activity in the assay is half-maximal. For `O=c1[nH]sc2ccccc12`, the AC50 is 37.1 µM (active).
As to `CC(=O)N1CCN(c2ccc(OC[C@H]3CO[C@](Cn4ccnc4)(c4ccc(Cl)cc4Cl)O3)cc2)CC1`, the result was inactive.
Same read-out and setting: as for `O=C(O)Cc1cc(I)c(Oc2ccc(O)c(I)c2)c(I)c1`, the entry is “inactive”; as for `CC(O)CC(C)(C)O` (stereo not given), “inactive”; as for `Cc1ncc(CO)c(CO)c1O`, “inactive”.
Same read-out and setting: as for `CCCCOC(=O)c1ccc(O)cc1`, the entry is “inactive”.
On the same count and under the same terms, as for `CC1=CC(=O)/C(=C(/C)O)C(=O)O1`, the entry is “inactive”; as for `O=C1CCC(C2CCCCC2)CC1`, “inactive”.
In the case of `NCc1cccc(C2CCN(C(=O)c3ccc(C#Cc4ccccc4F)o3)CC2)c1`, the AC50 is 15.4 µM (active).
As to `COc1cccc([C@H](O)C2CCN(CCc3ccc(F)cc3)CC2)c1OC`, the result was inactive.
For the compound `NC(=O)c1nc(-c2cccc(-c3cc(F)ccc3OCC(F)(F)C(F)(F)F)c2)n[nH]1`, the AC50 was 34.5 µM (active).
On to `CC[C@H](NC(=O)c1cc(F)ccc1NS(=O)(=O)c1cccc2cccnc12)c1ccccc1`, for which the outcome was inactive.
With `O=C1c2ccccc2C(=O)N1CCc1noc(-c2ccc(CN3CCCCCC3)s2)n1`, the outcome was inactive.
Consider `CN(C)c1ccc(C(=C2C=CC(=[N+](C)C)C=C2)c2ccc(N(C)C)cc2)cc1`, for which the AC50 is 7.72 µM (active).
For `Oc1ccc2ccccc2c1`, the result was inactive.
Same read-out and setting: as for `O=C(O)c1ccccc1-n1cc(C(=O)O)c(=O)c2cc(Nc3c(F)cc(F)cc3Cl)c(Cl)cc21`, the entry is “inactive”.
For `CC(C)(C)c1csc(-c2cc3cc(OCc4ccccc4CC(=O)O)ccc3o2)n1`, the AC50 was 12.2 µM (active).
As for `Cc1ccc(C(C)C)cc1`, the outcome was inactive.
Still for that read-out and setting: as for `Cc1cn([C@H]2C[C@H](N=[N+]=[N-])[C@@H](CO)O2)c(=O)[nH]c1=O`, the entry is “inactive”.
Turning to `CO[C@H]1/C=C/O[C@@]2(C)Oc3c(C)c(O)c4c(O)c(c(/C=N/N5CCN(C)CC5)c(O)c4c3C2=O)NC(=O)/C(C)=C\C=C\[C@H](C)[C@H](O)[C@@H](C)[C@@H](O)[C@@H](C)[C@H](OC(C)=O)[C@@H]1C`, the result was inactive.
Same read-out and setting: as for `CC(C)(C)c1cc(/C=C2\SC(N)=NC2=O)cc(C(C)(C)C)c1O`, the entry is “inactive”.
As for `CCN(Cc1cccnc1)C(=O)c1cccc(Cl)c1[C@]1(C)C(=O)N(Cc2ccc(OC)cc2OC)c2ccc(Cl)cc21`, the result was inactive.
The same measure, in the same setting: as for `CCCCCc1ccc(N)cc1`, the entry is “inactive”; as for `C[C@]12CC[C@@H]3c4ccc(O)cc4CC[C@H]3[C@@H]1CCC2=O`, “inactive”; as for `CCCCCCCCN(C)CCCCCCCC`, “inactive”.
Same read-out and setting: as for `CCCCCCCCCC(=O)O`, the entry is “inactive”.
Take `CCCCCCCCCCCC[N+](C)(C)C`: the AC50 is 32 µM (active).
Turning to `OCCO`, the result was inactive.
As to `CCN(CC)C(=O)c1cc(S(=O)(=O)Cc2ccccc2)c(N2CCC(c3ccccc3)CC2)cc1N(CC)CCN(C)C`, the AC50 was 11 µM (active).
For the compound `CC(C)(c1cc(Br)c(O)c(Br)c1)c1cc(Br)c(O)c(Br)c1`, the AC50 is 5.06 µM (active).
Consider `CN(C)C(=O)C1(N2CCCCC2)CCN(CC[C@@]2(c3ccc(Cl)c(Cl)c3)CN(C(=O)c3ccccc3)CCO2)CC1`, for which the AC50 was 26.6 µM (active).
Regarding `CC(C)(O)c1ccc(CNC(=O)c2cccnc2Oc2ccc3nonc3c2)cc1`, the outcome was inactive.
For the compound `CCCCOC(=O)CC(CC(=O)OCCCC)(OC(C)=O)C(=O)OCCCC`, the result was inactive.
Regarding `CN(C[C@@H](CC[N+]12CCC(C3CCCCC3)(CC1)CC2)c1ccc(Cl)c(Cl)c1)C(=O)c1cc(C(F)(F)F)cc(C(F)(F)F)c1`, the AC50 is 13 µM (active).
Consider `Cc1cc(F)ccc1-c1cc(N2CC[C@@H](O)[C@H]2CO)ncc1N(C)C(=O)C(C)(C)c1cc(C(F)(F)F)cc(C(F)(F)F)c1`, for which the AC50 was 12.9 µM (active).

Source of the values: PubChem BioAssay (EPA / NIEHS).
